Assay outcomes deposited in PubChem BioAssay by National Center for Advancing Translational Sciences (NCATS).
Hits are enriched below; roughly 10% of the tested compounds scored in any of these assays.
MCF10A rerep = A quantitative high throughput screen for small molecules that induce DNA re-replication in MCF 10a normal breast cells | MCF 10A DNA re-replication, Hoechst nuclear intensity, 48 h | Potency, µM (doses to about 46.1 µM), without a hit: at the top dose activity, positive = re-replication, actives largely listed as activators | hit rate 2.9% among 350,000; also: % of control where 0% means no effect; nearly all actives have a fitted effect of over 50% in size
RORg inh = qHTS for inhibitors of ROR gamma transcriptional activity; Drosophila S2 Gal4-RORgamma UAS-luciferase reporter, 20 h; Nuclear receptor ROR-gamma (Mus musculus), P51450; hit rate 5.4% among 310,000; Potency, µM (highest dose often 53.6 µM), for the others: at the top dose activity change, negative = inhibition, hits mostly inhibitors; AID 2551, 2010; also: % is scaled to controls: 0 for no effect and ±100 for the full control effect; nearly all actives have a fitted effect of over 60% in size
Target sequence (P51450 whole entry, looked up, the tested form may be a part): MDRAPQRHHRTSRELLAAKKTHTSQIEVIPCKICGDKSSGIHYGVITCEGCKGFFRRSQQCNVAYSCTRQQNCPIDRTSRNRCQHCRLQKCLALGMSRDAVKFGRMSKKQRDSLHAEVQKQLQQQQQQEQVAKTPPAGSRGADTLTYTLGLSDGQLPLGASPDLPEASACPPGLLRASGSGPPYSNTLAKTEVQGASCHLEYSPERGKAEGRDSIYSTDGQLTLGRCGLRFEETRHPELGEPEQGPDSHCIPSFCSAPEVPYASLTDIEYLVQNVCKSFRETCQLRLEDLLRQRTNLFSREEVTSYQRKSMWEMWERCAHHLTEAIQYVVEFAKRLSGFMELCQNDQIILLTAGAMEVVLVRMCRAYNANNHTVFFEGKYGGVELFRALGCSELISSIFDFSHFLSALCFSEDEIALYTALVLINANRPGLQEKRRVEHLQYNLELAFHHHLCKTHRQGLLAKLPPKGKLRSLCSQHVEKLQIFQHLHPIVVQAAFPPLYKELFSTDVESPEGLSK
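Schneider cells (Drosophila), stable Gal4 DBD–ROR gamma + UAS-luc; 1 hr cmpd preincubation; Cu2+ induction 700 uM final; 20 hr ambient; luminescence.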
VP16 counter = VP16 counterscreen qHTS for inhibitors of ROR gamma transcriptional activity; AID 2546, 2010; Drosophila S2 Gal4-VP16 UAS-luciferase, luminescence, 20 h; Potency, µM (series often up to 53.6 µM), for the others: at the highest dose activity, negative = inhibition, most hits filed as inhibitors; hit rate 3.5% among 310,000;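 also: Gal4-VP16 expression switched on by copper sulfate through the metallothionein promoter; % is scaled to controls: 0 for no effect and ±100 for the full control effect; nearly all actives have a fitted effect of over 50% in size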
SW480 rerep = A quantitative high throughput screen for small molecules that induce DNA re-replication in SW480 colon adenocarcinoma cells; SW480 DNA re-replication, Hoechst DNA content imaging, 48 h; Potency, µM (titrated, usually from 46.1 µM), for inactives: top-dose re-replication activation, actives largely listed as activators; hit rate 1.8% among 340,000; also: % of control where 0% means no effect; nearly all actives have a fitted effect of over 55% in size
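Readout is total intensity of Hoechst-stained nuclei, excited at 405 nm and collected at 500-530 nm. Compound treatment lasted 48 hr at 37 C in 5% CO2 before staining.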
ELG1 repair inh = qHTS screen for small molecules that inhibit ELG1-dependent DNA repair in human embryonic kidney (HEK293T) cells expressing luciferase-tagged ELG1; HEK293T ELG1-luciferase reporter, luminescence, 16 h; DNA damage induced by 5-fluorouridine; Potency, µM (titrated, usually from 46.1 µM), for inactives: top-dose activity change, negative = inhibition, hits mostly inhibitors; hit rate 2.3% among 330,000; also: % is scaled to controls: 0 for no effect and ±100 for the full control effect; nearly all actives have a fitted effect of over 55% in size
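Luminescence from the luciferase reporter, measured 30 min after ONE-Glo reagent at room temperature, was the read-out. Beforehand, 2,000 cells per well were exposed for 16 hr at 37 °C to 5-fluorouridine together with compound or vehicle.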
Starred values were filed as active, the others as inactive; ? = inconclusive; / = not tested or not shown; [ ] = another dose, or the depositor's remark. Calls follow the shape of the dose curve; as a rule, active = well fitted curve in the direction sought with a large enough effect; inconclusive = small, poorly fitted or top-dose-only effect, or another doubt; inactive = no such curve, though single readings can be large; an effect the other way counts as inactive or inconclusive. Potency is read from the fitted curve at half-maximal effect.

SMILES | MCF10A rerep | RORg inh | VP16 counter | SW480 rerep | ELG1 repair inh
O=C(CCCCN1CCCCC1)c1ccccc1 | 13% | / | / | -8% | /
COc1ccc(NC(=O)/C=C/c2cc(Br)ccc2OC)cc1 | ? | ? | -3% | -1% | ?
Cc1cc(-c2nc3cccnc3s2)ccc1NS(=O)(=O)c1cccs1 | 5.8µM* | -6% | -5% | ? | ?
CC(C)N1CCc2c(sc(NC(=O)c3ccc(S(=O)(=O)N4CCCCC4C)cc3)c2C(N)=O)C1 (centres undefined) | ? | ? | 14µM* | 21µM* | -5%
Cc1cc(OCC(=O)Nc2ccncc2)cc(C)c1Br | 7% | 0% | 11µM* | 0% | ?
COc1ccccc1-c1nc(-c2ccccn2)no1 | 0% | 2.5µM* | 7.1µM* | -15% | ?
CC(=O)OC1[C@H](Oc2c(O)c(C)c3c4c2[C@@H](C)CC[C@@H]4[C@@H](C)C[C@@H]3C=C(C)C)OC[C@@H](O)[C@@H]1O (some centres undefined) | ? | / | / | -9% | 18%
CCOc1ccc(C(=O)NCC(=O)N2CCC3(CC2)NCCc2[nH]cnc23)cc1 | 8% | 0% | 2% | ? | 18%
CCCCc1ccc2nc(NC(=O)OC)[nH]c2c1 | ? | -8%[16.9 µM] | -1%[17 µM] | 0.13µM* | /
COC(=O)c1ccccc1NC(=S)NC(=O)COc1ccc(C)cc1 | 1% | / | / | ? | /
COc1cccc2c1OCC(CN1CCN(Cc3ccccc3F)C(CCO)C1)=C2 (centres undefined) | 0.73µM* | 12% | -1% | ? | ?
CCCN(CC(=O)Nc1ccccc1OC)C(=O)c1cc(-c2ccccc2)nn1-c1ccccc1 | ? | / | / | -11% | 21µM*
CC(C)NC(=O)N(C)C[C@@H]1Oc2c(NC(=O)C3CCOCC3)cccc2C(=O)N([C@@H](C)CO)C[C@H]1C | -1% | / | / | 15% | 26%
COc1cc(C(=O)NCCOc2cc(C)cc(C)c2)cc(OC)c1OC | 21µM* | -12% | -3% | 7.3µM* | ?
COc1cc(/C=C/C(=O)O)cc(S(=O)(=O)NC2CC2)c1OC | -7% | -1% | -8% | -3% | 2%
Nc1nnc(COc2ccc(Br)cc2Br)s1 | -4% | 3% | -6% | -2% | ?
N#CCCN/N=C(/Cc1nc2ccccc2[nH]1)c1ccc(Cl)cc1 | / | ? | -2% | / | ?
O=C(N/N=C\c1cc(Br)cs1)C1COc2ccccc2O1 (centres undefined) | ? | 10µM* | ? | ? | ?
O=C(N/N=C/c1ccc([N+](=O)[O-])s1)c1ccccc1Br | 3% | 1.8µM* | 6.3µM* | 10µM* | -28%
CCOC(=O)CNC(=O)Nc1nnc(-c2ccc(OCC)cc2)o1 | 2% | 3.2µM* | 5.6µM* | -5% | 23%
O=C(NCCCN1CCCCC1)c1ccc(CS(=O)c2ccc(F)cc2)o1 (centres undefined) | -1% | 4% | -2% | 28% | 15%
COCC(C)NC(=O)CCSc1nc(-c2ccc(OC)cc2)cc(C(F)(F)F)n1 (centres undefined) | 12% | ? | -2% | 0% | ?
Cc1nc2ncccn2c1-c1csc(Nc2ccc(O)cc2)n1 | 28% | -42% | 22% | 8% | ?
O=C(/C=C\N1CCOCC1)c1ccc(Br)cc1 | 5.8µM* | 3% | -5% | 2% | ?
COc1cc(/C=N/NC(=O)c2ccncc2)cc(OC)c1OC | ? | -4% | 1% | 0% | ?
SMILES | MCF10A rerep | RORg inh | VP16 counter | SW480 rerep | ELG1 repair inh
N#Cc1cnc(SCCc2ccccc2)nc1N | 9.2µM* | 8%[0.365 µM] | / | 9% | 29%
O=c1c2cccnc2[nH]c(=S)n1CCCN1CCN(c2ccccc2F)CC1 | ? | 2.2µM* | -8% | -1% | -8%
O=C(c1cc(C2CC2)nn1-c1ccccc1)N1CCN(c2ccccn2)CC1 | -2% | / | / | 1% | 0%
COc1ccc(OC)c(NC(=S)N2CCN(C/C=C/c3ccccc3)CC2)c1 | 12% | 2.8µM* | 1% | -14% | ?
Cc1cc(C)cc(-n2ccnc2SCC(=O)c2c(N)n(C3CC3)c(=O)[nH]c2=O)c1 | 3% | / | / | -23% | -4%
CC(=O)Nc1ccc(Nc2ncnc3c2cnn3-c2cccc(C)c2)cc1 | 8% | -29% | -9% | -9% | ?
O=C(Cc1ccccc1)Nc1cc([N+](=O)[O-])ccc1N1CCOCC1 | -1% | 18% | -7% | -4% | -8%
Cc1cc(C(=O)N/N=C2\CC(=O)c3ccccc32)c(C)n1-c1ccccc1 | ? | 15% | 2% | ? | ?
CCN(CC)c1ccc2cc(-c3nc(-c4ccc(OC)cc4)cs3)c(=O)oc2c1 | ? | ? | 17% | 1.8µM* | -1%
COC(=O)c1ccccc1NCC(=O)c1ccc(OC)cc1 | ? | 29% | 18µM* | ? | ?
S=C(NCCN1CCOCC1)Nc1ccc(-c2nc3ccccc3[nH]2)cc1 | 1µM* | 14% | -6% | -1% | 12%
COc1ccccc1-c1nnc(NC(=O)c2ccc(S(=O)(=O)N3CCOCC3)cc2)o1 | ? | 0.71µM* | 0.63µM* | ? | ?
Cc1cc(C)n(CCCN2CCC(C(=O)Nc3cccc(-c4cccc(F)c4)c3)CC2)n1 | ? | -16% | -9% | ? | -17%
Cc1ccccc1OCCNC(=O)CSc1ccc(C(F)(F)F)cc1[N+](=O)[O-] | ? | 11% | -4% | -4% | 4%
CC(C)c1ccc(NC(=O)c2ccc(NC3=NC4CS(=O)(=O)CC4S3)cc2)cc1 (centres undefined) | 7% | 22% | 3% | -5% | 12%
O=C(Nc1cccc(C(F)(F)F)c1)c1cc(-c2cccs2)on1 | -9% | -5% | -6% | -3% | -4%
CCOCCCn1c(=S)[nH]c2cc3c(cc2c1=O)OCO3 | 12% | 2.5µM* | 2.5µM* | -5% | 7%
Cc1cccnc1NC(=O)c1ccc(C(=O)c2ccccc2)cc1 | 2% | / | / | -1% | ?
COc1ccc(-c2cn3cccc(C)c3n2)cc1F | -1% | -5% | -14% | 12% | ?
Cc1ccnc(NC(=O)/C=C/c2ccccc2[N+](=O)[O-])c1 | / | -27% | -12% | / | ?
O=C(NCC(c1ccco1)N1CCN(c2ccccc2F)CC1)c1ccc2c(c1)OCO2 (centres undefined) | 5% | / | / | 70% | 13µM*
Cc1cccc(C(=O)N/N=C/c2cc(Br)c(Br)o2)c1 | ? | 11µM* | ? | -695% | 7%
